In all, about 5,500 compounds went through this assay and about 2,000 (36%) were called active. About 18% were inconclusive and are not listed. Cut-off read from the data, not from the text of the source: active = normalized growth mostly below about 0.91 (no sharp cut-off); inconclusive = no clear call, values can overlap the other calls; inactive = mostly above about 0.92. The list shows a part of the results.
Test: chemical genetic growth profiling, strain panel (AID 1159580);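 note: tested at 20 µM; growth read once vehicle control cultures reached saturation at 30 °C; 1 = growth at the plate median or of vehicle wells; lower values mean less growth of the strain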
Details: S. cerevisiae deletion strains, growth OD

Measured: normalized growth

CC(=O)O[C@@H]1CC2C(C)(C)C=CC(=O)[C@]2(C)C2CC[C@@]3(C)[C@H](c4ccoc4)OC(=O)C4OC43[C@@]21C (some centres not stated)
inactive: locus YAL021C, strain ccr4, hits give low values 0.985 | locus YAL026C, strain drs2, hits give low values 1 | locus YAL030W, strain snc1, hits give low values 0.999 | locus YBL061C, strain skt5, hits give low values 1 | locus YBR009C, strain hhf1, hits give low values 1 | locus YBR021W, strain FUR4, hits give low values 1.04 | locus YBR023C, strain chs3, hits give low values 0.988 | locus YBR171W, strain sec66, hits give low values 1.01 | locus YBR229C, strain ROT2, hits give low values 1.01 | locus YBR231C, strain swc5, hits give low values 1.01 | locus YBR279W, strain paf1, hits give low values 1 | locus YCL011C, strain gbp2, hits give low values 0.998 | locus YCL016C, strain dcc1, hits give low values 1 | locus YCL029C, strain bik1, hits give low values 1 | locus YCL061C, strain MRC1, hits give low values 0.998 | locus YCL069W, strain vba3, hits give low values 0.992 | locus YCR088W, strain abp1, hits give low values 0.994 | locus YDL005C, strain med2, hits give low values 0.987 | locus YDL035C, strain GPR1, hits give low values 1.03 | locus YDL040C, strain nat1, hits give low values 0.986 | locus YDL074C, strain BRE1, hits give low values 1.03 | locus YDL101C, strain DUN1, hits give low values 1.01 | locus YDL134C, strain PPH21, hits give low values 1.02 | locus YDL185W, strain tfp1, hits give low values 0.984 | locus YDL192W, strain arf1, hits give low values 1 | locus YDR001C, strain nth1, hits give low values 0.995 | locus YDR069C, strain doa4, hits give low values 0.985 | locus YDR101C, strain arx1, hits give low values 1 | locus YDR137W, strain rgp1, hits give low values 0.974 | locus YDR159W, strain sac3, hits give low values 0.988 | locus YDR162C, strain NBP2, hits give low values 1.04 | locus YDR195W, strain ref2 1 | locus YDR297W, strain sur2, hits give low values 0.994 | locus YDR318W, strain mcm21, hits give low values 1.01 | locus YDR334W, strain swr1, hits give low values 1.01 | locus YDR335W, strain msn5, hits give low values 0.997 | locus YDR388W, hits give low values 1 | locus YDR392W, strain spt3, hits give low values 0.963 | locus YDR502C, strain sam2, hits give low values 0.991 | locus YEL003W, strain gim4, hits give low values 0.984 | locus YEL037C, strain rad23, hits give low values 0.998 | locus YEL061C, strain CIN8 (second series), hits give low values 0.995 | locus YER015W, strain faa2, hits give low values 1 | locus YER016W, strain bim1, hits give low values 0.993 | locus YER110C, hits give low values 1 | locus YER111C, strain swi4, hits give low values 1 | locus YER155C, strain BEM2 (second series), hits give low values 0.996 | locus YER155C, strain BEM2, hits give low values 1.01 | locus YER167W, strain BCK2, hits give low values 1.03 | locus YFR010W, strain ubp6, hits give low values 1.04 | locus YGL078C, strain dbp3, hits give low values 0.986 | locus YGL086W, strain mad1, hits give low values 1 | locus YGL167C, strain pmr1, hits give low values 0.991 | locus YGL173C, strain kem1, hits give low values 0.996 | locus YGL227W, strain vid30, hits give low values 0.992 | locus YGL240W, strain doc1, hits give low values 0.983 | locus YGL248W, strain PDE1, hits give low values 1.02 | locus YGL253W, strain hxk2, hits give low values 0.977 | locus YGR135W, strain pre9, hits give low values 0.987 | locus YGR229C, strain SMI1, hits give low values 1.04 | locus YGR252W, strain gcn5, hits give low values 0.994 | locus YHR013C, strain ard1, hits give low values 1.01 | locus YHR027C, strain rpn1, hits give low values 1 | locus YHR030C, strain SLT2, hits give low values 1.01 | locus YHR079C, strain IRE1 (second series), hits give low values 1 | locus YHR094C, strain hxt1, hits give low values 0.995 | locus YHR129C, strain ARP1, hits give low values 1.02 | locus YHR142W, strain chs7, hits give low values 0.987 | locus YHR200W, strain rpn10, hits give low values 0.998 | locus YIL066C, strain RNR3, hits give low values 1.02 | locus YIL073C, strain SPO22, hits give low values 1.03 | locus YIL125W, strain kgd1, hits give low values 1.01 | locus YIR030C, strain dcg1, hits give low values 0.996 | locus YJL092W, strain hpr5, hits give low values 1 | locus YJL095W, strain BCK1 (second series), hits give low values 1 | locus YJL095W, strain BCK1, hits give low values 1.01 | locus YJL115W, strain asf1, hits give low values 1 | locus YJL129C, strain trk1, hits give low values 0.994 | locus YJL134W, strain LCB3, hits give low values 1.01 | locus YJL154C, strain vps35, hits give low values 0.999 | locus YJL164C, strain tpk1, hits give low values 0.996 | locus YJL166W, strain qcr8, hits give low values 0.992 | locus YJL168C, strain set2, hits give low values 1 | locus YJL187C, strain SWE1 (second series), hits give low values 1.01 | locus YJL187C, strain SWE1, hits give low values 1 | locus YJR043C, strain POL32, hits give low values 1.03 | locus YJR075W, strain HOC1, hits give low values 1.02 | locus YKL068W, hits give low values 1 | locus YKL085W, strain MDH1 (second series), hits give low values 1 | locus YKL085W, strain MDH1, hits give low values 1 | locus YKL160W, strain elf1, hits give low values 0.997 | locus YKL190W, strain CNB1, hits give low values 1.02 | locus YKR001C, strain vps1, hits give low values 1 | locus YKR026C, strain gcn3, hits give low values 0.996 | locus YKR091W, strain srl3, hits give low values 1 | locus YLL001W, strain dnm1, hits give low values 1.01 | locus YLL026W, hits give low values 1 | locus YLL041C, strain sdh2, hits give low values 1 | locus YLR027C, strain aat2, hits give low values 0.997 | locus YLR039C, strain RIC1, hits give low values 1.05 | locus YLR058C, strain SHM2, hits give low values 1.03 | locus YLR102C, strain apc9, hits give low values 0.998 | locus YLR221C, strain rsa3, hits give low values 0.991 | locus YLR258W, strain gsy2, hits give low values 0.984 | locus YLR262C, strain YPT6 (second series), hits give low values 1 | locus YLR262C, strain YPT6, hits give low values 1.09 | locus YLR268W, strain sec22, hits give low values 1 | locus YLR320W, strain mms22, hits give low values 0.999 | locus YLR330W, strain CHS5, hits give low values 1.01 | locus YLR342W, strain FKS1 (second series), hits give low values 0.989 | locus YLR342W, strain FKS1, hits give low values 1 | locus YLR357W, strain rsc2, hits give low values 1.02 | locus YLR370C, strain arc18, hits give low values 0.999 | locus YLR371W, strain rom2, hits give low values 1.01 | locus YLR384C, strain iki3, hits give low values 1.01 | locus YLR418C, strain cdc73, hits give low values 0.973 | locus YML016C, strain PPZ1, hits give low values 1.02 | locus YML032C, strain rad52, hits give low values 1 | locus YML120C, strain ndi1, hits give low values 1 | locus YML124C, strain tub3, hits give low values 1 | locus YMR058W, strain fet3, hits give low values 1 | locus YMR078C, strain ctf18, hits give low values 0.985 | locus YMR125W, strain sto1, hits give low values 0.999 | locus YMR129W, hits give low values 0.99 | locus YMR205C, strain PFK2, hits give low values 0.996 | locus YMR223W, strain ubp8, hits give low values 0.997 | locus YMR231W, strain pep5, hits give low values 0.973 | locus YMR307W, strain GAS1, hits give low values 1.02 | locus YNL067W, strain RPL9B, hits give low values 1.02 | locus YNL071W, strain lat1, hits give low values 0.994 | locus YNL128W, strain TEP1, hits give low values 1.02 | locus YNL209W, strain ssb2, hits give low values 1.01 | locus YNL233W, strain BNI4, hits give low values 1.02 | locus YNL248C, strain rpa49, hits give low values 1.01 | locus YNL250W, strain rad50, hits give low values 0.989 | locus YNL271C, strain bni1, hits give low values 1 | locus YNL298W, strain CLA4, hits give low values 0.998 | locus YNL307C, strain MCK1, hits give low values 0.993 | locus YNL322C, strain KRE1 (second series), hits give low values 1 | locus YNR049C, strain mso1, hits give low values 1 | locus YNR052C, strain pop2, hits give low values 1 | locus YOL012C, strain htz1 0.75 | locus YOL147C, strain pex11, hits give low values 0.995 | locus YOR001W, strain rrp6, hits give low values 0.995 | locus YOR061W, strain CKA2, hits give low values 1.02 | locus YOR069W, strain VPS5, hits give low values 1.01 | locus YOR070C, strain gyp1, hits give low values 0.998 | locus YOR080W, strain dia2, hits give low values 0.993 | locus YOR083W, strain WHI5, hits give low values 1 | locus YOR106W, strain vam3, hits give low values 1.01 | locus YOR136W, strain idh2, hits give low values 1 | locus YOR144C, strain elg1, hits give low values 1.01 | locus YOR184W, strain ser1, hits give low values 1.01 | locus YOR265W, strain rbl2, hits give low values 0.997 | locus YOR270C, strain vph1, hits give low values 0.956 | locus YOR290C, strain snf2, hits give low values 0.968 | locus YOR316C, strain cot1, hits give low values 0.993 | locus YPL051W, strain arl3, hits give low values 1.03 | locus YPL055C, strain LGE1, hits give low values 1.03 | locus YPL078C, strain atp4, hits give low values 0.983 | locus YPL106C, strain sse1, hits give low values 1.02 | locus YPL240C, strain hsp82, hits give low values 0.998 | locus YPR119W, strain clb2, hits give low values 0.998 | locus YPR141C, strain kar3, hits give low values 0.998 | locus YPR163C, strain tif3, hits give low values 1.01 | locus YPR167C, strain met16, hits give low values 0.997 | strain wtn01, hits give low values 1.01

Source: PubChem BioAssay AID1159580 (chemical genetic matrix, 2015)
